Several values for one entry are separate records, joined by “and”; a condition that tells them apart may be missing. Identical values can stand only once. Results filed as inconclusive are left out. A number with no mark means an inactive call. Calls follow the shape of the dose curve; as a rule, active = well fitted curve in the direction sought with a large enough effect; inconclusive = small, poorly fitted or top-dose-only effect, or another doubt; inactive = no such curve, though single readings can be large or run the other way.

A short description of this test: Confirmatory Assay for Inhibitors of Human Galactokinase (GALK): Phenol-HRP redox assay counterscreen for probe SAR. The following applies: Phenol red-HRP H2O2 redox cycling, absorbance 600 nm. The source says: NIH Molecular Libraries Probe Production Centers Network [MLPCN] NIH Chemical Genomics Center [NCGC] MLPCN Grant: R03 MH085689-01 Assay Submitter (PI): Kent Lai (University of Utah School of Medicine, 50 N Mario Capecchi Drive, Salt Lake City, UT 84132) NCGC Assay Overview: One mM dithiothreitol (DTT) was used as a reducing agent to maintain the galactokinase (GALK) enzyme in its active form in the GALK qHTS screen (AID: 1868). However, it has been shown that in the presence of DTT a number of compounds also undergo redox recyling, generating a significant amount of H2O2 that can oxidize crucial cysteine residues in the enzyme, leading to and a false-positive result. To evaluate and flag redox recycling compounds for compounds re-acquired from the qHTS screen, an endpoint colorimetric assay developed by Johnston et al. was adopted and optimized for a 1536-well plate format. In brief, the assay detects the presence of H2O2 by following the change in absorbance at 600 nm due to oxidation of phenol red (Sigma, cat# 114537) catalyzed by horseradish peroxidase (HRP; Invitrogen). A stop reagent, 1N NaOH was added prior to reading the absorbance. DMSO and different concentrations of hydrogen peroxide (Sigma, cat# 216763) in the GALK buffer were used as negative and positive controls respectively.
NCGC Assay Protocol Summary: Two uL/well of GALK buffer (20mM HEPES pH8.0, 5 mM MgCl2, 60 mM NaCl, 1 mM DTT, 0.01% BSA final concentration) was dispensed into a 1536-well assay plates (Greiner, black clear bottom plates) with Aurora Discovery BioRAPTR Flying Reagent Dispenser (FRD; Beckton-Dickenson). Compound and control solutions (23 nL each) were transferred to the assay plate in their respective wells using Kalypsys pin tool equipped with a 1536-pin tool head and incubated at room temperature for 30 min. Presence of H2O2 produced by redox cycling compounds was detected by adding 2 uL/well phenol red - HRP detection reagent ([…] phenol red in 1x Hanks Balanced Salt Solution, 25 U/mL HRP final concentrations). After 15 min of room temperature incubation, the reaction was stopped by adding 2 uL/well 1N NaOH and incubated for an additional 1 hr at room temperature. The absorbance at 600 nm was measured using the ViewLux plate reader (Perkin Elmer, Waltham, MA) with 6000 light energy, 2 sec exposure, and 2x binning instrument settings.
A general note: The purpose of a counterscreen is to sort out artefacts and off-target activity.
`Cn1c(NC2=NC3(CCCC3)C3=C(CCCC3=O)N2)nc2ccccc21`: the max response was -10.7%. Take `O=C1CCCC2=C1[C@@]1(CCC(c3ccccc3)C1)N=C(Nc1nc3ccccc3o1)N2` (stereo partly specified): the max response is -22.7%. With `O=C1CCCC2=C1C1(CCCC1)N=C(Nc1nc3cc(Br)ccc3o1)N2`, the max response is -13.4%. In the case of `O=C1CCCC2=C1C1(CCCC1)N=C(Nc1nc3cc4ccccc4cc3o1)N2`, the max response is -24.7%. For `O=C1CCCC2=C1C1(CCCOC1)N=C(Nc1nc3ccccc3o1)N2` (stereo unspecified) the value was 1.73%; for `Cc1ccc(C2N=C(Nc3nc4ccccc4o3)NC3=C2C(=O)CC(C)(C)C3)cc1` (stereo unspecified), 0.33%; for `O=C1CCCC2=C1C1(CCCC1)N=C(Nc1nc3ccccc3o1)N2`, -5.8% and 7.13%. For the molecule `O=C1CCCC2=C1C1(CCS(=O)(=O)C1)N=C(Nc1nc3ccccc3o1)N2` (stereo unspecified), the max response was 7.09%. For `COc1ccc(C2N=C(Nc3nc4ccccc4o3)NC3=C2C(=O)CC(C)(C)C3)cc1` (stereo unspecified) the value was -4.13%; for `COc1cccc(C2N=C(Nc3nc4ccccc4o3)NC3=C2C(=O)CC(C)(C)C3)c1` (stereo unspecified), -7.9%; for `CC1(C)CC(=O)C2=C(C1)NC(Nc1nc3ccccc3o1)=NC2c1cccnc1` (stereo unspecified), -12.6%.

In the case of `CC1(C)CC(=O)C2=C(C1)NC(Nc1nc3ccccc3o1)=NC2c1cccc(Cl)c1` (stereo unspecified), the max response is -8.98%. For `O=C1CC(c2ccccc2)CC2=C1C1(CCCC1)N=C(Nc1nc3ccccc3o1)N2` (stereo unspecified), the max response is -23.7%. For `Cc1ccc2oc(NC3=NC4(CCCC4)C4=C(CCCC4=O)N3)nc2c1` the value was -13.5%. For the molecule `CC1(C)CC(=O)C2=C(C1)NC(Nc1nc3ccccc3o1)=NC2c1ccccc1Cl` (stereo unspecified), the max response is -4.5%. On to `O=C1CCCC2=C1C1(CCCC1)N=C(Nc1nc3cc(-c4ccccc4)ccc3o1)N2`, for which the max response was -17.5%. In the case of `O=C1CCCC2=C1C(c1ccc(Cl)cc1)N=C(Nc1nc3ccccc3o1)N2` (stereo unspecified), the max response was 2.22%. Consider `O=C1CCCC2=C1C1(CCCC1)N=C(Nc1nc3ccccc3n1Cc1ccccc1)N2`, for which the max response is -7.8%. With `Cc1nc(Nc2nc3ccccc3o2)nc2c1C(=O)CC(C)(C)C2` the figure was -9.62%; with `Cc1ccc2nc(NC3=NC4(CCCC4)C4=C(CCCC4=O)N3)oc2c1`, -9.86%. Regarding `O=C1CCCC2=C1C1(CCC1)N=C(Nc1nc3ccccc3o1)N2`, the max response is -2.94%. With `O=C1CCCC2=C1C1(CCCC1)N=C(Nc1nc3cc(Cl)ccc3o1)N2`, the max response was -6.87%.

As to `CC1(C)CC(=O)C2=C(C1)NC(Nc1nc3ccccc3o1)=NC2c1ccccc1` (stereo unspecified), the max response was 4.41%.

In the case of `CC1CCC2(C1)N=C(Nc1nc3ccccc3o1)NC1=C2C(=O)CCC1` (stereo unspecified), the max response was 2.86%.

As for `O=C1CCC2=C1C1(CCCC1)N=C(Nc1nc3ccccc3o1)N2`, the max response is -0.733%. Take `O=C1CCCC2=C1C1(CCOCC1)N=C(Nc1nc3ccccc3o1)N2`: the max response was -7.41%.

As for `O=C1CC(c2ccccc2)CC2=C1C1(CCCCC1)N=C(Nc1nc3ccccc3o1)N2` (stereo unspecified), the max response was -19.3%. Take `CCC1CCC2(C1)N=C(Nc1nc3ccccc3o1)NC1=C2C(=O)CCC1` (stereo unspecified): the max response was 9.72% [middle of 5 runs]. As to `O=C1CCCC2=C1C1(CCSCC1)N=C(Nc1nc3ccccc3o1)N2`, the max response is 3.32%. For `COc1ccccc1C1N=C(Nc2nc3ccccc3o2)NC2=C1C(=O)CC(C)(C)C2` (stereo unspecified) the value was -7.36%. `O=C1CCCC2=C1C1(CCCCC1)N=C(Nc1nc3ccccc3o1)N2`: the max response was -4.16%. As for `CC1(C)CC(=O)C2=C(C1)NC(Nc1nc3ccccc3o1)=NC21CCCC1`, the max response is -0.364%. For `O=C1CCCC2=C1C(c1ccccc1Cl)N=C(Nc1nc3ccccc3o1)N2` (stereo unspecified) the value was 1.07%; for `CC1(C)N=C(Nc2nc3ccccc3o2)NC2=C1C(=O)CCC2`, -7.6%. Regarding `O=C1CCC2=C1C(c1ccccc1Cl)N=C(Nc1nc3ccccc3o1)N2` (stereo unspecified), the max response was 4.53%. For the molecule `O=C1CCCC2=C1C1(CCSC1)N=C(Nc1nc3ccccc3o1)N2` (stereo unspecified), the max response was 9.11%.

These data come from PubChem BioAssay AID2502 (National Center for Advancing Translational Sciences (NCATS), 2010).
